Holding throughout (assay): DAPPL (digital affinity profiling via proximity ligation, sequencing); 10 mM Tris-HCl pH 7.5, 50 mM NaCl, 1 mM DTT, 4% glycerol, room temperature, 30 min; GST-TFs on glutathione beads, 16-mer random dsDNA library, 0.1% formaldehyde crosslink after washing; high values mean tight binding
Common to all, as to conditions: protein: recombinant; tags: N-terminal GST; dsDNA, one strand shown

For one test, the target named is T1, FEV (Homo sapiens, UniProt Q99581 1-238).
T1 sequence: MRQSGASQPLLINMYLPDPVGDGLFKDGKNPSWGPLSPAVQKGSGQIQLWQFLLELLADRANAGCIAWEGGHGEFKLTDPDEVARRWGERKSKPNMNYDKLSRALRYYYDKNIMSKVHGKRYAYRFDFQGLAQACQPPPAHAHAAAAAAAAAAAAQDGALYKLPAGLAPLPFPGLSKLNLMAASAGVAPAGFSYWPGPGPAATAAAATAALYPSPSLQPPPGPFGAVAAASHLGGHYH
The procedure, abridged: (§1)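 Binding signal is given per hexamer as its read frequency for a factor divided by its frequency in the tag-only sample. GST-fused human transcription factors were expressed in yeast, captured on glutathione beads, barcoded with DNA and pooled with that sample, then incubated with 200 nmole of a 16-mer random double-stranded DNA library in Tris/NaCl/DTT/glycerol buffer for 30 min at room temperature. The pools were then washed, crosslinked, proximity-ligated, amplified by PCR and sequenced on an Illumina NextSeq500.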

The next test addresses ETV5 (Homo sapiens, UniProt P41161 1-510). In outline:
as §1

The target in a further test is T2, SPIC (Homo sapiens, UniProt Q8N5J4 1-248).
T2 sequence: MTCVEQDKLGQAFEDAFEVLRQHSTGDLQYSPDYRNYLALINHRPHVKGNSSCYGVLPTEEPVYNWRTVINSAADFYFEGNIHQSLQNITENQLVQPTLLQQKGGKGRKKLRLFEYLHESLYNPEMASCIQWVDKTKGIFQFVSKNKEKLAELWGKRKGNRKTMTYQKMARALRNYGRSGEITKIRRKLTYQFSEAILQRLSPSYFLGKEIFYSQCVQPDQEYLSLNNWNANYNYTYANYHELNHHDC
In outline:
as §1

The next test concerns the target ELF4 (Homo sapiens, UniProt Q99607 1-663). The procedure, abridged: as §1
The next test deals with T3, ELK4 (Homo sapiens, UniProt P28324-2 1-405).
T3 sequence: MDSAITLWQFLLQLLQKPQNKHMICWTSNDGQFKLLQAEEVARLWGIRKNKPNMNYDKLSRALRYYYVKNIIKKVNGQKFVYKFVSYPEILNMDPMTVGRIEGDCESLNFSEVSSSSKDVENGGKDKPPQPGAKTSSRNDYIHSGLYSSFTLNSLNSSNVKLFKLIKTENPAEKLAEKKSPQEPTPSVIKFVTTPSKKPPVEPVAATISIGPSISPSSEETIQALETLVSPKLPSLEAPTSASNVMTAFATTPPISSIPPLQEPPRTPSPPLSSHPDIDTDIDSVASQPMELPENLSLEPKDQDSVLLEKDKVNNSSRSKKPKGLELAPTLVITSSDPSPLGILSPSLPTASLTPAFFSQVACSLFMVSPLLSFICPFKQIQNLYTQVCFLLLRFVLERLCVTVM
The procedure, abridged: as §1

The next test addresses T4, ETV2 (Homo sapiens, UniProt O00321 1-342).
T4 sequence: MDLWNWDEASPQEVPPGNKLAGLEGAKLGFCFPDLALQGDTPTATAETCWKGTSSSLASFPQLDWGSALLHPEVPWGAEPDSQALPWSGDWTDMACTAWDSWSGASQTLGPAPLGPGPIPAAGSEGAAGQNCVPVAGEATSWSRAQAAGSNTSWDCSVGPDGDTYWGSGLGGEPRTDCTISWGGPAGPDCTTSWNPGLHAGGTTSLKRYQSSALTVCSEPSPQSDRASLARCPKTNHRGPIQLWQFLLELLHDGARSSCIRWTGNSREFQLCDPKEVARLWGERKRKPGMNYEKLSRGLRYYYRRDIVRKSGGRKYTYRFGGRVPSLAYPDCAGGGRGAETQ
The procedure, abridged:
as §1

The target in a further test is T5, ELF3 (Homo sapiens, UniProt P78545 1-371).
T5 sequence: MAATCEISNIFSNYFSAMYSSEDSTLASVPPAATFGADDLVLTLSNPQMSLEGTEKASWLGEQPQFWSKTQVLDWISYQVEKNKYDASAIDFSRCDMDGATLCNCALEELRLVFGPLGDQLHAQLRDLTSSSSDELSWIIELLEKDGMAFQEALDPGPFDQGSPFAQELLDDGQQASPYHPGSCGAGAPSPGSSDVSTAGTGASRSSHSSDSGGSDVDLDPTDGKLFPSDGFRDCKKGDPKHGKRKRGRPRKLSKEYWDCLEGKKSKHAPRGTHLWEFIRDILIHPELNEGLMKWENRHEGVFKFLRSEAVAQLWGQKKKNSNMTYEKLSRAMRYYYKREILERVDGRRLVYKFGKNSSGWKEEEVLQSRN
The procedure, abridged:
as §1

A further test addresses ETV1 (Homo sapiens, UniProt P50549 1-477). The procedure, abridged:
as §1

Sequence of ELF4 (Q99607 whole entry): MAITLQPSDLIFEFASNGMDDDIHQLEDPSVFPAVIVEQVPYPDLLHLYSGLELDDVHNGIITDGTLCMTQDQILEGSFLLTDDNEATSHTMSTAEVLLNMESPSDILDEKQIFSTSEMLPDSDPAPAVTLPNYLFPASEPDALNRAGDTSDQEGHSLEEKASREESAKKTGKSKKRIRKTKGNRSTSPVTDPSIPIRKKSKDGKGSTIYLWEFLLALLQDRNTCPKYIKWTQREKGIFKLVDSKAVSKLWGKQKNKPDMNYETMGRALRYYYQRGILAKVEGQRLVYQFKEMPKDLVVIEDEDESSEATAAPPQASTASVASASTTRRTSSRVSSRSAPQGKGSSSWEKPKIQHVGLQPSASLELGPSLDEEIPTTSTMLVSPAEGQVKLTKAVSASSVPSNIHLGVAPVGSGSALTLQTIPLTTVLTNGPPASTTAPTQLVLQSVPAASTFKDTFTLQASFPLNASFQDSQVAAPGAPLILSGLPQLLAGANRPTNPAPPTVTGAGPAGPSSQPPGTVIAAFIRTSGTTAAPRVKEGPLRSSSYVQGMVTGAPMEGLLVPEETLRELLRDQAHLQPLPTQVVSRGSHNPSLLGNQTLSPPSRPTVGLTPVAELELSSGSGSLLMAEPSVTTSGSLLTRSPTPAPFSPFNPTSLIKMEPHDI
Sequence of ETV1 (P50549 whole entry): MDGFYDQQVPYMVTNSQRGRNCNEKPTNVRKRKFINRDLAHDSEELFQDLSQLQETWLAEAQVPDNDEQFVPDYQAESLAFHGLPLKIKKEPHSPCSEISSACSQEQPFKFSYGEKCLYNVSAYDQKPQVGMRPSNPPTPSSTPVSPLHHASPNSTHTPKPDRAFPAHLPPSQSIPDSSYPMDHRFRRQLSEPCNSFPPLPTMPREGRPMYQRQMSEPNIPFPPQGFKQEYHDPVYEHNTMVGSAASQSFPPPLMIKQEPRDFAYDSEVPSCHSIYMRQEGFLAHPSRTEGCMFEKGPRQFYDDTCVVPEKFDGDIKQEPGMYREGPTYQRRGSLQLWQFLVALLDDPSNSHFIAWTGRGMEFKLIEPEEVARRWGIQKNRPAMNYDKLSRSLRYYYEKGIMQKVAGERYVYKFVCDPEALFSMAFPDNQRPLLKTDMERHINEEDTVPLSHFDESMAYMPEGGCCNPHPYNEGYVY
Sequence of ETV5 (P41161 whole entry): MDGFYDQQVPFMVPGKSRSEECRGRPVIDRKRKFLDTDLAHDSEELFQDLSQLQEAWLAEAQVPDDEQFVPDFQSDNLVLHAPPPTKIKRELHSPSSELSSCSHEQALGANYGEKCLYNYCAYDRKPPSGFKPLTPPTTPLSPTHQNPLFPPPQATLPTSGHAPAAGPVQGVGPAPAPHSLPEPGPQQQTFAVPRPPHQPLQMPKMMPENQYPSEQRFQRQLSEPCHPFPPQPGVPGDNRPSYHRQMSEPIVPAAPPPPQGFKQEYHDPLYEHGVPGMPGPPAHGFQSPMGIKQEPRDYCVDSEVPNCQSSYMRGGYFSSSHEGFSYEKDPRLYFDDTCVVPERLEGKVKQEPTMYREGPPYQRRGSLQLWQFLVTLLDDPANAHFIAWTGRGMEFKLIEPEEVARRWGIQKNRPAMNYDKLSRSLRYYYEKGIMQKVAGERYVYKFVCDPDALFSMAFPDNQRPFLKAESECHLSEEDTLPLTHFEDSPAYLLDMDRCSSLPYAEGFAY

Take CAAATG: the binding signal was 1.11 fold enrichment (6-mer frequency, TF over GST control) in the test with FEV; 1.09 fold enrichment (6-mer frequency, TF over GST control) with ETV5; 1.01 fold enrichment (6-mer frequency, TF over GST control) in the test with SPIC; 1.15 fold enrichment (6-mer frequency, TF over GST control) in the test with ELF4; 1.11 fold enrichment (6-mer frequency, TF over GST control) with ELK4; 1.19 fold enrichment (6-mer frequency, TF over GST control) in the test with ETV2. In addition, the binding signal in the test with ELF3 was 1.15 fold enrichment (6-mer frequency, TF over GST control); in the test with ETV1, 1.19 fold enrichment (6-mer frequency, TF over GST control).
In the case of GCGCCT, the binding signal was 1.13 fold enrichment (6-mer frequency, TF over GST control) with FEV; 1.07 fold enrichment (6-mer frequency, TF over GST control) with ETV5; 1 fold enrichment (6-mer frequency, TF over GST control) with SPIC; 1.07 fold enrichment (6-mer frequency, TF over GST control) in the test with ELF4; 1.28 fold enrichment (6-mer frequency, TF over GST control) in the test with ELK4; 1.13 fold enrichment (6-mer frequency, TF over GST control) with ETV2. Also, the binding signal is 1.11 fold enrichment (6-mer frequency, TF over GST control) with ELF3 and 1.17 fold enrichment (6-mer frequency, TF over GST control) with ETV1.
Turning to GCAATG, the binding signal with FEV was 1.08 fold enrichment (6-mer frequency, TF over GST control); with ETV5, 1.09 fold enrichment (6-mer frequency, TF over GST control); in the test with SPIC, 1.08 fold enrichment (6-mer frequency, TF over GST control); in the test with ELF4, 1.04 fold enrichment (6-mer frequency, TF over GST control); with ELK4 it was 1.13 fold enrichment (6-mer frequency, TF over GST control); with ETV2 it was 1.07 fold enrichment (6-mer frequency, TF over GST control). Moreover, the binding signal in the test with ELF3 was 1.17 fold enrichment (6-mer frequency, TF over GST control); with ETV1, 1.06 fold enrichment (6-mer frequency, TF over GST control).
Turning to GATGTC, the binding signal with FEV is 1.59 fold enrichment (6-mer frequency, TF over GST control); in the test with ETV5 it was 1.37 fold enrichment (6-mer frequency, TF over GST control); with SPIC it was 1.23 fold enrichment (6-mer frequency, TF over GST control); with ELF4, 1.24 fold enrichment (6-mer frequency, TF over GST control); in the test with ELK4, 1.15 fold enrichment (6-mer frequency, TF over GST control); with ETV2, 1.24 fold enrichment (6-mer frequency, TF over GST control). The binding signal was 1.25 fold enrichment (6-mer frequency, TF over GST control) in the test with ELF3 and 1.3 fold enrichment (6-mer frequency, TF over GST control) with ETV1.
Regarding CATGCC, the binding signal with FEV was 1.13 fold enrichment (6-mer frequency, TF over GST control); in the test with ETV5, 1.13 fold enrichment (6-mer frequency, TF over GST control); with SPIC it was 1.16 fold enrichment (6-mer frequency, TF over GST control); with ELF4, 1.16 fold enrichment (6-mer frequency, TF over GST control); with ELK4 it was 1.17 fold enrichment (6-mer frequency, TF over GST control); in the test with ETV2, 1.08 fold enrichment (6-mer frequency, TF over GST control). Further, the binding signal in the test with ELF3 is 1.13 fold enrichment (6-mer frequency, TF over GST control); with ETV1 it was 1.12 fold enrichment (6-mer frequency, TF over GST control).
With CCCACA, the binding signal is 1.17 fold enrichment (6-mer frequency, TF over GST control) with FEV; 1.14 fold enrichment (6-mer frequency, TF over GST control) in the test with ETV5; 1.2 fold enrichment (6-mer frequency, TF over GST control) with SPIC; 1.15 fold enrichment (6-mer frequency, TF over GST control) with ELF4; 1.1 fold enrichment (6-mer frequency, TF over GST control) with ELK4; 1.1 fold enrichment (6-mer frequency, TF over GST control) with ETV2. For the same sequence, the binding signal in the test with ELF3 was 1.14 fold enrichment (6-mer frequency, TF over GST control); with ETV1 it was 1.07 fold enrichment (6-mer frequency, TF over GST control).
With CATCAC, the binding signal with FEV was 1.16 fold enrichment (6-mer frequency, TF over GST control); in the test with ETV5 it was 1.13 fold enrichment (6-mer frequency, TF over GST control); with SPIC, 1.26 fold enrichment (6-mer frequency, TF over GST control); in the test with ELF4 it was 1.12 fold enrichment (6-mer frequency, TF over GST control); with ELK4, 1.29 fold enrichment (6-mer frequency, TF over GST control); with ETV2 it was 1.11 fold enrichment (6-mer frequency, TF over GST control). Moreover, the binding signal is 1.14 fold enrichment (6-mer frequency, TF over GST control) in the test with ELF3 and 1.1 fold enrichment (6-mer frequency, TF over GST control) with ETV1.
Consider GCACAA, for which the binding signal was 1.1 fold enrichment (6-mer frequency, TF over GST control) with FEV; 1.07 fold enrichment (6-mer frequency, TF over GST control) in the test with ETV5; 1.09 fold enrichment (6-mer frequency, TF over GST control) in the test with SPIC; 1.11 fold enrichment (6-mer frequency, TF over GST control) with ELF4; 1.08 fold enrichment (6-mer frequency, TF over GST control) with ELK4; 1.03 fold enrichment (6-mer frequency, TF over GST control) in the test with ETV2. For the same sequence, the binding signal in the test with ELF3 is 1.13 fold enrichment (6-mer frequency, TF over GST control); in the test with ETV1, 1.04 fold enrichment (6-mer frequency, TF over GST control).

The values above are taken from publication PMC7862700, “An all-to-all approach to the identification of sequence-specific readers for epigenetic DNA modifications on cytosine”.
